Screens from PubChem.
TCR act = T cell receptor activation; primary human leukocytes, anti-CD3, IL-2 HTRF, 48 h; Potency, µM (titrated, usually from 9.22 µM), actives largely listed as activators; 330,000 tested, under 10 active
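Using a-CD3 beads without co-stimulation, primary human leukocytes were exposed to compounds for 48 hr. An HTRF IL-2 kit measured the cytokine, with europium-to-d2 energy transfer producing emission at 665nm upon 320nm excitation.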
TRPV1 ag = human TRPV1 agonism | TRPV1-expressing cells, Fluo-8 calcium influx, agonist mode | 320,000 compounds, 0.19% hits | activation, % at 8.33 µM | AID 540275 | Q8NER1; in the data active = activation above about 80%; inconclusive = between about 30% and that limit
Target sequence (Q8NER1 whole entry, looked up): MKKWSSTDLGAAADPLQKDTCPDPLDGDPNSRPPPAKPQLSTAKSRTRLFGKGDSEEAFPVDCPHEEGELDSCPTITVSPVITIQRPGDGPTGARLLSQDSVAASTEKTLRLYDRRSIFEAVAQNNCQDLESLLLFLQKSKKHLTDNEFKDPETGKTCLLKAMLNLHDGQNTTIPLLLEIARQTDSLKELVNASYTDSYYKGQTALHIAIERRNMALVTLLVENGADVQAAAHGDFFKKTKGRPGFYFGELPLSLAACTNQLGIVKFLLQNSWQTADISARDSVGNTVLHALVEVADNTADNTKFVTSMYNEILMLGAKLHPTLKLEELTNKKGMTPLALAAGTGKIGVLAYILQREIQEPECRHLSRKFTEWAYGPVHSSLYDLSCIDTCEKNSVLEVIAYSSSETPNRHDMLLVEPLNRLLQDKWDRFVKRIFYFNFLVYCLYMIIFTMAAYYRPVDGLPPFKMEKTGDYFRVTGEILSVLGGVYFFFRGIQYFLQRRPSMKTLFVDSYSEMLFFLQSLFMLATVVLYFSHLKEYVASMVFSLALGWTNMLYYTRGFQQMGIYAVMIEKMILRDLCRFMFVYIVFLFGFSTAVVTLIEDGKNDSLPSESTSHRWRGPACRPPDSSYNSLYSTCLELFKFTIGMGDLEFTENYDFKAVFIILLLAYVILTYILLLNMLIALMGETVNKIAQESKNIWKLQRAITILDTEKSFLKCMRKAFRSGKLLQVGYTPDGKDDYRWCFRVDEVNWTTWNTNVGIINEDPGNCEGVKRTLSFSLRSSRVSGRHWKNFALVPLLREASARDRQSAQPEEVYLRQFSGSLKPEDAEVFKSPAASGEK
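TRPV1-expressing cells were cultured overnight at 35.5C and loaded with Fluo-8 calcium dye for 40 to 90 min at room temperature. After a 10 s baseline, compound was added and calcium influx was read kinetically for 3 min (ex 480/em 520 nm).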
MBNL1 CUG block = inhibitors of human MBNL1 binding to CUG repeat RNA. TR-FRET MBNL1-His/biotin-(CUG)12 binding, 665/545 ratio. 280,000 compounds, 0.036% hits. Q9NR56. AID 2675. Potency, µM (top dose mostly 57.5 µM), most hits filed as inhibitors; active = well fitted inhibition curve with a large enough effect in the signal ratio, with a control signal flat, not every such curve was filed as active; inconclusive = small, poorly fitted or top-dose-only effect, or effect the other way, or a change in a side signal; inactive = no such curve, though single readings can be large or run the other way; the % refers to the signal ratio
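Ratiometric TR-FRET (665 over 545 nm, excitation 340 nm) tracks disruption of MBNL1-His/biotin-(CUG)12 complex after 60 min at room temperature, with compounds at 92 nM to 58 uM final.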
TRPV1 potentiator = human TRPV1 potentiation; TRPV1-expressing cells, Fluo-8 calcium influx, capsaicin EC20 potentiation; potentiation, % at 8.33 µM; 320,000 compounds, 0.02% hits; AID 540277; in the data active = potentiation above about 80%; inconclusive = between about 30% and that limit
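TRPV1-expressing cells were cultured overnight at 35.5C and loaded with Fluo-8 calcium dye for 40 to 90 min at room temperature. After a 10 s baseline, compound was added and calcium influx was read kinetically for 3 min (ex 480/em 520 nm).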
CBFb-RUNX1 inh = inhibitors of human CBF-beta and RUNX1 interaction; Q01196+Q13951; Potency, µM (doses to about 59.8 µM), hits mostly inhibitors; AID 1477; 230,000 tested, under 10 active; AlphaScreen CBFb-His/RUNX1-biotin binding, biochemical
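Inhibition was taken as any reduction in AlphaScreen signal from the CBF-beta–RUNX1 pair (His and biotin tags, 30 nM each), measured after compound (15 min) and bead (90 min) incubations at room temperature.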
Luc counter = Kinase-Glo luciferase inhibition (counter-screen). Q27757. Kinase-Glo luciferase, ATP luminescence, 8 min. Potency, µM (top dose mostly 38.3 µM), most hits filed as inhibitors. 200,000 compounds, 0.28% hits; note: nearly all actives have a fitted effect of over 60% in size
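Compounds were added to a substrate mix at pH 7.2 (50 mM imidazole, 10 uM ATP, within the enzyme's linear range), followed by Kinase-Glo detection reagent; luminescence was measured after 8 minutes at ambient temperature.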
Hits are given with their value; n = inactive; u = inconclusive; x = not tested or not shown; [ ] = dose if it differs, or a comment. A selection: hits, their analogues and other compounds. The true share with any hit is near 0.35%. Unless noted, calls come from the whole dose curve; as a rule, active = well fitted curve in the direction sought with a large enough effect; inconclusive = small, poorly fitted or top-dose-only effect, or another doubt; inactive = no such curve, though single readings can be large; an effect the other way counts as inactive or inconclusive.

SMILES	TCR act	TRPV1 ag	MBNL1 CUG block	TRPV1 potentiator	CBFb-RUNX1 inh	Luc counter
O=C(NC(NC(=S)N1CCOCC1)C(Cl)(Cl)Cl)c1cccc2ccccc12 (stereo not given)	n	u	x	n	n	n
COC(=O)CSc1ncnc2c1cnn2Cc1ccccc1	n	n	n	n	n	n
O=C(Cc1cccs1)Nc1cccc(-c2ccc3nncn3n2)c1	n	n	u	85	n	n
Oc1ccc2ccccc2c1/C=C\c1ccc2c(Br)cc(Br)c(O)c2n1	x	x	x	x	x	n[7.66 µM]
Cc1cccc(NS(=O)(=O)c2ccc(Cl)c(C(=O)O)c2)c1	x	x	x	x	x	n
Cc1ccsc1/C=C/c1ccc2ccccc2n1	n	n	n	n	u	11µM
Cn1cccc1C(=O)Nc1nc(-c2ccccn2)cs1	n	n	n	n	n	11.2µM
CCN(c1cccc(C)c1)S(=O)(=O)c1ccc(O)c(C(=O)O)c1	x	x	x	x	x	n
O=C(NCCN1CCCC1)c1ccc(Cc2nc3ccccc3[nH]2)cc1	x	x	x	x	x	n
CC(C)c1ccc(/C=C/C(=O)N2CCOCC2)cc1	x	94	n	n	x	x
O=C(Cc1ccc(F)cc1)Nc1cccc(-c2ccc3nncn3n2)c1	n	n	u	n	n	n
Cc1c(Cl)ccc2sc(NC(=O)c3ccco3)nc12	n	90	n	n	x	x
CC(C)(C)OC(=O)[C@H](C1N[C@@H](C(=O)O)C(C)(C)S1)N1C(=O)c2ccccc2C1=O (stereo not given in full)	x	x	x	x	x	n[7.66 µM]
Cc1ccc(Nc2nc(=O)c3cccnc3s2)cc1	n	n	n	n	n	n
O=C(N/N=C/c1ccc(Br)s1)c1ccco1	n	u	u	n	n	x
CC(C)(C)c1ccc(C(=O)N/N=C/c2ccccn2)cc1	n	83	n	n	x	x
C/C(=N\NC(=O)C1=NNC(=O)C1C)c1cccs1 (stereo not given)	n	n	x	n	n	10µM
COc1ccc(OC)c(Nc2nc(=O)c3cccnc3s2)c1	n	n	n	n	n	11µM
Cc1cc(N)n2nc(-c3ccccc3)cc2n1	n	n	n	n	n	13µM
COc1ccc(N/C=C2\CCc3ccccc3C2=O)cc1	n	n	u	n	n	11µM
O=S(=O)(Nc1cccc2ccccc12)c1ccc2ccccc2c1	x	n	x	n	x	x
CSCC[C@H](N)C(=O)N[C@@H](CO)C(=O)N[C@@H](CCCN=C(N)N)C(=O)N1CCC[C@H]1C(=O)N[C@@H](C)C(=O)N[C@@H](CS)C(=O)N1CCC[C@H]1C(=O)N[C@@H](CC(N)=O)C(=O)N[C@@H](CC(=O)O)C(=O)N[C@@H](CCCCN)C(=O)N[C@@H](Cc1ccc(O)cc1)C(=O)N[C@@H](CCC(=O)O)C(=O)O	x	x	x	x	n	x
Cc1ccc(-c2nc3ccccc3[nH]2)s1	n	n	u	n	n	13µM
O=C(Nc1ccccc1C(=O)N/N=C/c1ccncc1)c1ccccc1	n	u	n	n	n	1.78µM
CCCCCCCCC(=O)NC(NC(=S)N1CCOCC1)C(Cl)(Cl)Cl (stereo not given)	n	83	n	n	n	n
SMILES	TCR act	TRPV1 ag	MBNL1 CUG block	TRPV1 potentiator	CBFb-RUNX1 inh	Luc counter
CC(C)(C)CC(C)(C)c1cc(O)c(O)c(CN2CCCCC2)c1	x	x	x	x	x	n[7.66 µM]
Cc1nc(NCCN2CCOCC2)c2oc3ccccc3c2n1	n	n	n	n	n	n
CC(C)c1ccc(OCC(=O)Nc2ccncc2)cc1	n	95	n	n	x	x
Cc1nnsc1C(=O)NC1CCCc2c1cnn2-c1ccccc1F (stereo not given)	n	u	n	n	x	x
CCn1nc(C)cc1C(=O)N1CCCC(Nc2ccc(C(C)C)cc2)C1 (stereo not given)	n	81	n	n	x	x
O=C1C2C3CCCC3=C3CCCC3C2C(=O)N1c1ccccc1Cl (stereo not given)	x	n	x	n	x	x
Cc1c(C(=O)Nc2cccc([N+](=O)[O-])c2)cnn1-c1ccccc1	n	103	u	n	x	x
C#C[C@]1(O)CC[C@H]2C3CCC4=Cc5oncc5CC4(C)C3CCC21C (stereo not given in full)	x	x	x	x	n	n
CCOC(=O)c1ccc(NC(=O)N2CCN(c3cccc(OC)c3)CC2)cc1	n	99	n	n	n	n
C/C(=N/NC(=O)c1cccs1)c1c(C)[nH]n(-c2nc3ccccc3s2)c1=O	n	n	n	n	u	10µM
COc1ccc2c(c1OC)C(Cc1ccccc1)N1CCc3cc4c(cc3C1C2)OCO4 (stereo not given)	x	x	x	x	n	n
CCCOc1ccc(/C=C/C(=O)N2CCN(c3ccccn3)CC2)cc1	n	n	x	n	n	n
O=C(O)/C(Cc1ccc([N+](=O)[O-])cc1)=N/O	x	x	x	x	x	n[7.66 µM]
CC1(C)OC(=O)C2(Cc3ccccc3N3CCCC32)C(=O)O1 (stereo not given)	x	n	x	n	x	x
CC(C)(C)OC(=O)NC(NC(=O)OCC1c2ccccc2-c2ccccc21)C(=O)O (stereo not given)	x	x	x	x	n	x
N/C(=N\OC(=O)c1ccc2c(c1)OCO2)c1cccc([N+](=O)[O-])c1	n	n	u	n	n	n
CCOc1ccc(-c2cn3ccccc3n2)cc1	n	n	n	n	n	8.91µM
COC(=O)c1ccccc1S(=O)(=O)N1CCc2nc(-c3ccc(OC)cc3C)c3c(c2C1)CO[C@@H](c1ccccc1)C3	x	x	x	x	n[13.1 µM]	n[7.66 µM]
Cc1ccc(-c2cc3c(N=O)c4ccccc4c-3n[nH]2)cc1	n	n	n	n	n	10µM
CCN(CC)CCN(Cc1cc2cc(C)ccc2[nH]c1=O)C(=O)Nc1ccccc1OC	n	n	n	88	n	n
C/C(=N\OC(=O)c1ccc(C)cc1)c1sc(C)nc1C	n	n	n	n	n	n
CN(C)c1ccc(/C=C/c2ccc3ccccc3[n+]2C)cc1	u	n	u	n	n	u
